Source: PubChem BioAssay (Tox21)
“And” between values parts separate entries of the source, which are not always exact repeats. Equal values may be shown once. Unmarked numbers belong to inactive results. Inconclusive results are not listed. Where a call stands in place of a potency, no number is given. The source made the active and inactive calls. Unless noted, the call rests on the fitted dose curve; in most records, active means well fitted curve in the direction sought with a large enough effect in the repeat runs; inconclusive means weak or mixed curves; inactive means no such curve, though single readings can be large; an effect the other way counts as inactive or inconclusive.

What was measured:
[1] = qHTS assay to identify small molecule agonists of the androgen receptor (AR) signaling pathway in the presence of an antagonist - cell viability counter screen (AID 1259379); further: nearly all actives have a fitted effect of over 25% in size; further: potency means the concentration at half of the fitted maximal effect;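 on activity change, negative = cytotoxicity: MDA-kb2 human breast cancer cells carrying an MMTV luciferase reporter; series mostly up to about 92 µM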
Method in brief: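 Cells: MDA-kb2 (MMTV-luc, AR and GR elements), 3,000/well, 5 hr settle. Added: nilutamide 3.0uM final, then compounds (15 conc.). Incubation: 16 hr, 37C, no CO2. Read-out: CellTiter-Fluor, 1 hr, fluorescence.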

[2] = qHTS assay to identify small molecule agonists of the estrogen receptor beta (ER-beta) signaling pathway - cell viability counter screen (AID 1259380); further: nearly all actives have a fitted effect of over 30% in size; further: potency means the concentration at half of the fitted maximal effect
Method in brief: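 HEK293T ER-beta-UAS-bla; 2% CS-FBS; 6 hr pre-plate, 16 hr cpd at 37C/5% CO2; LiveBLAzer read first, then CellTiter-Glo 30 min RT, luminescence.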

[3] = qHTS assay to identify small molecule antagonists of the estrogen receptor beta (ER-beta) signaling pathway - cell viability counter screen (AID 1259382); further: nearly all actives have a fitted effect of over 55% in size; further: potency means the concentration at half of the fitted maximal effect;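 on activity change, negative = cytotoxicity: HEK293T cells carrying ER-beta-UAS-bla reporter stimulated with estradiol; series mostly up to about 92 µM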
Method in brief: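 Cells: ER-beta-UAS-bla HEK293T, 2,000/well, 2% CS-FBS, 6 hr settle. Cpd + E2 (1nM final), 16 hr, 37C/5% CO2. Bla FRET substrate 2 hr RT, then CellTiter-Glo 30 min RT, luminescence.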

[4] = molecular target: Estrogen receptor (Homo sapiens) (UniProt P03372); experiment: qHTS assay to identify small molecule agonists of the estrogen receptor alpha (ER-alpha) signaling pathway in the presence of an antagonist (AID 1259383; calls by dose curve; further: top concentration of the series differs between compounds; nearly all actives have a fitted effect of over 15% in size)
Chain of Estrogen receptor (Homo sapiens) (P03372 whole entry, looked up): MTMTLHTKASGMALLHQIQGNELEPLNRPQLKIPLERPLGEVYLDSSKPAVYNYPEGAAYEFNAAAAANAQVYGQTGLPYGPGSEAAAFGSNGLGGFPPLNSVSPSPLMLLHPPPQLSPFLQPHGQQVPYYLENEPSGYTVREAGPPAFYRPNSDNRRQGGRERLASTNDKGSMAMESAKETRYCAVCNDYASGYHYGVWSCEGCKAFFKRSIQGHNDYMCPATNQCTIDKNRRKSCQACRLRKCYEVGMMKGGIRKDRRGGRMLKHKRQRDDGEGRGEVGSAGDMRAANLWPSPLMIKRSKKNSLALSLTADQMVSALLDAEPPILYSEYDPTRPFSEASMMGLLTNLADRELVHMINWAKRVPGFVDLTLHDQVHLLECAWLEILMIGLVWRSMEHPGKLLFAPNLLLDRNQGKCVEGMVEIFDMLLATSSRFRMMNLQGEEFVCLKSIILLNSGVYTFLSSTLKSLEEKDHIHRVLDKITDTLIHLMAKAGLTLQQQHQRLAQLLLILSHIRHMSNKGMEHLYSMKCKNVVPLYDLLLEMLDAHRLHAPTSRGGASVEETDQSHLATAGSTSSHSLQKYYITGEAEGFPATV
Method in brief: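 VM7Luc4E2, endog. ER-alpha + 4×ERE-luc; charcoal-stripped FBS, phenol red-free, 5 d; 24hr plating; +10.0nM ICI-182,780 (final); cpds 15 conc, 22hr, 37C/5% CO2; ONE-Glo luminescence.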

[5] = qHTS assay to identify small molecule agonists or antagonists of the thyroid stimulating hormone receptor (TSHR) signaling pathway - wild type cell line counter screen (AID 1259384; calls by dose curve)
Method in brief: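 Wild-type Hek293 cells, 800/well, 18 h at 37C, then compound with Ro20-1724 for 30 min RT. cAMP by HTRF (cAMP-d2/anti-cAMP cryptate), 1 h RT, fluorescence read. 15 concentrations, triplicates.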

[6] = molecular target: Thyrotropin receptor (Homo sapiens) (UniProt P16473); experiment: qHTS assay to identify small molecule antagonists of the thyroid stimulating hormone receptor (TSHR) signaling pathway (AID 1259385; calls by dose curve; further: nearly all actives have a fitted effect of over 20% in size; further: potency means the concentration at half of the fitted maximal effect)
Chain of Thyrotropin receptor (Homo sapiens) (P16473 whole entry, looked up): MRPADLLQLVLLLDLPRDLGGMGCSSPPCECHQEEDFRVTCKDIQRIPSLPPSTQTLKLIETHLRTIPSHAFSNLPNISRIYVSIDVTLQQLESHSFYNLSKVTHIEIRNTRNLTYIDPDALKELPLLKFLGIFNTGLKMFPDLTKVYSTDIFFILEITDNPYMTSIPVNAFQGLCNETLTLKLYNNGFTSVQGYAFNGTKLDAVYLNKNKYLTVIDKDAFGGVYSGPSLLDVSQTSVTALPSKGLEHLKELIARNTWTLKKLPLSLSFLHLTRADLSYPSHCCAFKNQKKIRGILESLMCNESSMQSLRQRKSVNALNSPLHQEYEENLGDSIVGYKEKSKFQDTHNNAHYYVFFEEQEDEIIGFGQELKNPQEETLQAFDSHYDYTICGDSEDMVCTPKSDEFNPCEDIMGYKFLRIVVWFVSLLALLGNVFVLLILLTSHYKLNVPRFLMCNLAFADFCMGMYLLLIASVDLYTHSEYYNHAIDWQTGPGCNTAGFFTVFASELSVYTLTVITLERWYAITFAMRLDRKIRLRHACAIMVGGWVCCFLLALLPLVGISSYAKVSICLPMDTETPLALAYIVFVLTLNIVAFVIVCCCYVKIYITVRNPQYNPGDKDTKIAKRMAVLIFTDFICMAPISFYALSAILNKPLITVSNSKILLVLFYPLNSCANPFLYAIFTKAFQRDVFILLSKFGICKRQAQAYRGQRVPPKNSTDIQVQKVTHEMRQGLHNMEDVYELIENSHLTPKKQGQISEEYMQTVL
Method in brief: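 TSHR-HEK293 cells (800/well) plated 18 h, then compounds with Ro20-1724 and TSH at 1.5 ng/mL final, 30 min at room temperature. cAMP quantified by HTRF (cAMP-d2/anti-cAMP-cryptate, 1 h); 15 concentrations in triplicate.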

[7] = molecular target: Progesterone receptor (Homo sapiens) (UniProt P06401); experiment: qHTS assay to identify small molecule antagonists of the progesterone receptor (PR) signaling pathway (AID 1346795; active means well fitted inhibition curve with a large enough effect in the signal ratio in the repeat runs, not every such curve was filed as active; the % refers to the signal ratio; further: potency means the concentration at half of the fitted maximal effect)
Chain of Progesterone receptor (Homo sapiens) (P06401 whole entry, looked up): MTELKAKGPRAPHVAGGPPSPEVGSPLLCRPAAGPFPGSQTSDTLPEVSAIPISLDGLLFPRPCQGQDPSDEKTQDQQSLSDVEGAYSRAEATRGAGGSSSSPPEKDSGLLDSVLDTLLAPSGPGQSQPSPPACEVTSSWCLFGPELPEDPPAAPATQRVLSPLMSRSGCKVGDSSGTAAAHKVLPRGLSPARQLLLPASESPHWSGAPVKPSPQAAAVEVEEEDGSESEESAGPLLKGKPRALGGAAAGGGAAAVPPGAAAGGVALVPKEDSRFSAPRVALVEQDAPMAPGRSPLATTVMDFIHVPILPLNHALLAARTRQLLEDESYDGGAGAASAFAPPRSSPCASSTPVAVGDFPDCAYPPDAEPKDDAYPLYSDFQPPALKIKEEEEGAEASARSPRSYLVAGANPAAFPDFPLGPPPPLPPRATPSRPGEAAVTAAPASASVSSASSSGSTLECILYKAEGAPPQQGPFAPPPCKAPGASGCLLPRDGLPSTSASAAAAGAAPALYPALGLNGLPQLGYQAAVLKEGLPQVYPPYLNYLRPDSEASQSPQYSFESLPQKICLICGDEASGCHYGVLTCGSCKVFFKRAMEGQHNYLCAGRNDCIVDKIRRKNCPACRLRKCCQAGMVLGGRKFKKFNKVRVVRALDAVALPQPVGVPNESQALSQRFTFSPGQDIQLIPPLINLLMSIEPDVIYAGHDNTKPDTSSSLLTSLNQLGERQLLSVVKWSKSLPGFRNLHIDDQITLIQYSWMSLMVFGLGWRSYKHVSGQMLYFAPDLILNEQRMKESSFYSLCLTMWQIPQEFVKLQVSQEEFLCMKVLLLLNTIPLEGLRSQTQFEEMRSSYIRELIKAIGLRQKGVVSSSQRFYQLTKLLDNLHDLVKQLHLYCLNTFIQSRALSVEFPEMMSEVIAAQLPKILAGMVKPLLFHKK
Method in brief: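 Stimulus R5020 at 1 nM final; cells HEK293T PR-UAS-bla; medium with 2% charcoal-stripped FBS; compound exposure 16 hr at 37C, 5% CO2; detection by FRET beta-lactamase substrate, 2 hr, room temperature.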

[8] = qHTS assay to identify small molecule agonists of the TGF-beta/Smad signaling pathway - cell viability counter screen (AID 1346829); further: nearly all actives have a fitted effect of over 45% in size; further: potency means the concentration at half of the fitted maximal effect; on activity change, negative = cytotoxicity: top concentration of the series differs between compounds
Method in brief: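 SBE-bla HEK 293T cells plated overnight, compound exposure 5 hr at 37 C. Viability read in the same wells by CellTiter-Glo luminescence after 30 min at room temperature, following the beta-lactamase read.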

[9] = molecular target: Thyrotropin-releasing hormone receptor (Homo sapiens) (UniProt P34981); experiment: qHTS assay to identify small molecule antagonists of the thyrotropin-releasing hormone receptor (TRHR) signaling pathway (AID 1346877; active means well fitted inhibition curve with a large enough effect in the repeat runs, not every such curve was filed as active; further: series mostly up to about 51 µM)
Chain of Thyrotropin-releasing hormone receptor (Homo sapiens) (P34981 whole entry, looked up): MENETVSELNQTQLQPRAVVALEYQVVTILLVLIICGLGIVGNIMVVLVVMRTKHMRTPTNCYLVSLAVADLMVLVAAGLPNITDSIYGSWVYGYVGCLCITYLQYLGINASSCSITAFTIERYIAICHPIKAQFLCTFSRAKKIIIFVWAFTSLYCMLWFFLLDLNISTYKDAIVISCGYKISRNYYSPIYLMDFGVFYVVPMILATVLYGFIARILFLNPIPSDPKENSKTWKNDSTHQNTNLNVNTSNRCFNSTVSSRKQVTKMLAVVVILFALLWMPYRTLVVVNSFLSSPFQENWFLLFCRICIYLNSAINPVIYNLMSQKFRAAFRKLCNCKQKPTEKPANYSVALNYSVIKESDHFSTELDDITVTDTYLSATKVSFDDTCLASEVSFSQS
Method in brief: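 Intracellular calcium fluorescence, read kinetically every second over 3 min, reports TRH-evoked signalling in HEK293 cells carrying TRHR. Test compounds were added 5 min ahead of a 1 nM TRH challenge.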

[10] = molecular target: Thyrotropin-releasing hormone receptor (Homo sapiens) (UniProt P34981); experiment: qHTS assay to identify small molecule agonists of the thyrotropin-releasing hormone receptor (TRHR) signaling pathway (AID 1346891; calls by dose curve; further: series mostly up to about 58 µM)
Method in brief: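 Readout was intracellular calcium fluorescence in TRHR-Hek293 cells. Cells were incubated 18 h, dye-loaded 2 h at 37 °C, and treated with compound in agonist mode.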

[11] = Human pregnane X receptor (PXR) small molecule agonists, qHTS cell viability counter screen (AID 1346977); further: nearly all actives have a fitted effect of over 50% in size; further: potency means the concentration at half of the fitted maximal effect
Method in brief: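 In each well, the PXR reporter HepG2 line was checked for viability: CellTiter-Fluor reagent added 23hr post-dosing, fluorescence read after 1hr incubation at 37C.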

[12] = molecular target: Androgen receptor (Homo sapiens) (UniProt P10275); experiment: qHTS assay to identify small molecule agonists of the androgen receptor (AR) signaling pathway in the presence of an antagonist (AID 1259381; calls by dose curve; further: nearly all actives have a fitted effect of over 15% in size)
Chain of Androgen receptor (Homo sapiens) (P10275 whole entry, looked up): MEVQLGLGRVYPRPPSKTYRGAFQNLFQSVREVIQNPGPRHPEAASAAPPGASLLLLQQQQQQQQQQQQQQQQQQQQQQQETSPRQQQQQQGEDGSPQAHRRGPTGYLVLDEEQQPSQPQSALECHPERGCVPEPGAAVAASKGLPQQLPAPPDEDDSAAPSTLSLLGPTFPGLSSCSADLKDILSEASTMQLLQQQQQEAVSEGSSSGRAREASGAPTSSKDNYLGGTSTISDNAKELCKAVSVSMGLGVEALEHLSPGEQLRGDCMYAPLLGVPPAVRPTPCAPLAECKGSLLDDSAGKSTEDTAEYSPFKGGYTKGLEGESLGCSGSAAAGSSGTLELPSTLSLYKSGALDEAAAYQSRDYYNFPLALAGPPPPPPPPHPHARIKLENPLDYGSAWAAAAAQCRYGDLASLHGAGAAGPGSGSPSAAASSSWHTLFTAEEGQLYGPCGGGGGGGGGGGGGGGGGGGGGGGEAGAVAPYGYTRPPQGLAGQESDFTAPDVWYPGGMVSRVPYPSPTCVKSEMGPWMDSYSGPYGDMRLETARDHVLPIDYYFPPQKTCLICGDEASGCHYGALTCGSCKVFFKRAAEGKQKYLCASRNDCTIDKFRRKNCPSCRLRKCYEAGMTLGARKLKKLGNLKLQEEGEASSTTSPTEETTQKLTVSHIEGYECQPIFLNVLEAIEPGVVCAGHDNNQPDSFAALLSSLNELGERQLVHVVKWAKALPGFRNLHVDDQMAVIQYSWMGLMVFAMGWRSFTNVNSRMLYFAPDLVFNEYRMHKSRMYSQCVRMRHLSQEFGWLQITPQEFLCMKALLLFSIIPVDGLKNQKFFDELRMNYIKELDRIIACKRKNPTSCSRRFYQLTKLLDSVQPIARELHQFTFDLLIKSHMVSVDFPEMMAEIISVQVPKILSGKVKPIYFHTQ
Method in brief: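 MDA-kb2 cells, 3,000/well, rested 5hr at 37C/0% CO2 → nilutamide 3.0uM final or buffer → compounds, 15 conc. → 16hr at 37C → ONE-Glo, 30min RT → luminescence.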

[13] = qHTS assay to identify small molecule antagonists of the progesterone receptor (PR) signaling pathway - cell viability counter screen (AID 1346798); further: nearly all actives have a fitted effect of over 50% in size; further: potency means the concentration at half of the fitted maximal effect; on activity change, negative = cytotoxicity: series mostly up to about 92 µM
Method in brief: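 In the same plates used for the beta-lactamase readout, cell viability of compound- and R5020-treated PR-UAS-bla HEK293T cells (16 hr, 37C) was assessed by CellTiter-Glo luminescence.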

[14] = qHTS assay to identify small molecule agonists of the progesterone receptor (PR) signaling pathway - cell viability counter screen (AID 1346799; calls by dose curve; further: nearly all actives have a fitted effect of over 45% in size)
Method in brief: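 Multiplexed viability read: CellTiter-Glo luminescence, 30 min RT, following LiveBLAzer FRET measurement on PR-UAS-bla HEK293T cells exposed to compounds 16 hr.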

[15] = qHTS assay to identify small molecule agonists of the TGF-beta/Smad signaling pathway (AID 1346859; active means well fitted activation curve with a large enough effect in the signal ratio in the repeat runs, not every such curve was filed as active; the % refers to the signal ratio; further: series mostly up to about 77 µM)
Method in brief: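 Screening used HEK 293T SBE-bla cells at 4,000/well. Test agents: 5 hr, 37 C. Detection: FRET substrate, 2 hr RT, then excitation 405 nm with emissions at 460 and 530 nm.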

[16] = qHTS assay to identify small molecule agonists of the estrogen receptor alpha (ER-alpha) signaling pathway in the presence of an antagonist - cell viability counter screen (AID 1259386);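 further: cells exposed to compounds for 22 h at 37 °C before the viability read; nearly all actives have a fitted effect of over 30% in size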; further: potency means the concentration at half of the fitted maximal effect; on activity change, negative = cytotoxicity: series mostly up to about 92 µM
Method in brief: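 VM7Luc4E2, stripped-serum pre-culture 5 d; 24hr plating; +ICI-182,780 10.0nM final; cpds 15 conc, 22hr, 37C/5% CO2; CellTiter-Fluor added at 21hr, fluorescence 1hr later.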

[17] = qHTS assay to identify small molecule antagonists of the TGF-beta/Smad signaling pathway - cell viability counter screen (AID 1346824); further: potency means the concentration at half of the fitted maximal effect; nearly all actives have a fitted effect of over 50% in size
Method in brief: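 SBE-bla HEK 293T cells, incubated overnight, then compound plus 0.25 ng/mL TGF-beta1 (stock added) for 5 hr at 37 C. Viability was read in the same wells by CellTiter-Glo luminescence after 30 min at room temperature.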

[18] = molecular target: Progesterone receptor (Homo sapiens) (UniProt P06401); experiment: qHTS assay to identify small molecule agonists of the progesterone receptor (PR) signaling pathway (AID 1346784; calls by dose curve; further: nearly all actives have a fitted effect of over 30% in size)
Method in brief: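 Reporter assay, GripTite PR-UAS-bla HEK 293T cells: 16 hr exposure to DMSO-dissolved compounds at 37C, 5% CO2, in steroid-depleted (2% charcoal-stripped FBS) medium; beta-lactamase measured by FRET fluorescence.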

In the case of CC[C@H](C)[C@H]1O[C@]2(C=C[C@@H]1C)C[C@@H]1C[C@@H](C/C=C(\C)[C@@H](O[C@H]3C[C@H](OC)[C@@H](O[C@H]4C[C@H](OC)[C@@H](O)[C@H](C)O4)[C@H](C)O3)[C@@H](C)/C=C/C=C3\CO[C@@H]4[C@H](O)C(C)=C[C@@H](C(=O)O1)[C@]34O)O2, the Potency [1] is reported as 36.1 µM (active), the Potency [2] is reported as 18.1 µM (active) and the Potency [3] is reported as 25.6 µM (active). For the same compound, the Potency [4] was “inactive”, the outcome [5] was “inactive” and the Potency [6] was “inactive”. The Potency [7] was 16.1 µM (active), the Potency [8] was “inactive” and the Potency [9] was “inactive”. The Potency [10] was “inactive” and the Potency [11] was 16.1 µM (active).
For N#CSCSC#N, the Potency [1] was 70.1 µM (active) and 67.9 µM (active), the Potency [2] was 27.9 µM (active) and 27 µM (active) and the Potency [12] was “inactive”. The Potency [3] was 55.7 µM (active) and 48.1 µM (active), the outcome [5] was “inactive” and the Potency [6] was 55.7 µM (active). The Potency [13] was “inactive”, the Potency [14] was “inactive” and the Potency [8] was “inactive”. For the same compound, the outcome [15] was “inactive”, the Potency [9] was “inactive” and the Potency [10] was “inactive”. The Potency [11] was 39.8 µM (active) and 53.9 µM (active).
In the case of C[CH2][Hg][N]1C(=O)C2C(C1=O)C1(Cl)C(Cl)=C(Cl)C2(Cl)C1(Cl)Cl (stereo not given), the Potency [1] is reported as 13 µM (active), the Potency [2] is reported as 9.2 µM (active) and the activation [12] is reported as -7.84% [at 19 µM]. For the same compound, the Potency [3] was 11.6 µM (active), the cAMP activity change [5] was 11% [at 18.9 µM] and the Potency [6] was 14.6 µM (active). For the same compound, the Potency [13] was 14.6 µM (active) and the activity change, negative = cytotoxicity [8] was 0.501% [at 15.8 µM].
With CCN(CC)C(=S)[S-].CCN(CC)C(=S)[S-].[Zn+2] the Potency [1] was 60.6 µM (active), the Potency [2] was 2.71 µM (active) and the Potency [3] was 2.15 µM (active). The Potency [4] was “inactive”, the outcome [5] was “inactive” and the Potency [6] was 68 µM (active). The Potency [16] was 12.1 µM (active), the Potency [7] was 1.08 µM (active) and the Potency [13] was 1.21 µM (active). For the same compound, the Potency [17] was 12.2 µM (active), the Potency [8] was 38.6 µM (active) and the outcome [15] was “inactive”. The Potency [11] was 1.71 µM (active).
In the case of FC(Cl)(Cl)Cl, the Potency [1] is reported as “inactive”, the Potency [2] is reported as “inactive” and the Potency [12] is reported as “inactive”. For the same compound, the Potency [3] was “inactive”, the outcome [5] was “inactive” and the Potency [6] was “inactive”. For the same compound, the Potency [16] was “inactive”, the Potency [18] was “inactive” and the Potency [13] was “inactive”. The Potency [14] was “inactive”, the Potency [8] was “inactive” and the outcome [15] was “inactive”. For the same compound, the Potency [9] was “inactive”, the Potency [10] was “inactive” and the Potency [11] was “inactive”.
